Measurements as given in PubChem BioAssay (EPA / NIEHS).
Where “and” joins values, the source holds several entries; their conditions need not be identical. Equal values may be shown once. Records with an inconclusive call do not appear. Some compounds were tested as several samples or in several runs, with calls that do not always agree. Calls of active or inactive are those of the source. Rule for the calls, unless noted: active = hit-call score of the fitted dose curve at least 0.9, where 1 is the maximum; inactive = score below 0.9.

How the values were obtained:
[1] = CCTE_Shafer_MEA_dev_active_electrodes_number: CCTE's Neural Network Formation Assay for Number of Active Electrodes, Shafer Lab (AID 2284040; active = hit-call score of the fitted dose curve at least 0.9, where 1 is the maximum;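 for AC50: potency for loss of active electrodes versus DMSO so lower counts are hits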)
Procedure, shortened: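 Rat cortical primary cultures, 1.5 x 10^5 cells/well, PEI-coated MEA, laminin drop. Continuous exposure DIV 0–12; full media/compound change DIV 5, 9. Readout: electrodes with mean firing ≥5 spikes/min; AUC across days; loss vs DMSO.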

[2] = CCTE_Shafer_MEA_dev_burst_rate: CCTE's Neural Network Formation Assay for Burst Rate, Shafer Lab (AID 2284042);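 for AC50: potency for loss of burst rate below DMSO control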
Procedure, shortened: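 Cells plated, treated day 0; recorded DIV 5, 7, 9, 12; fed and re-treated DIV 5, 9. Endpoint: bursts per recording time, active-electrode well mean, trapezoidal AUC, fitted in decreasing direction against DMSO baseline.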

[3] = CCTE_Shafer_MEA_dev_bursting_electrodes_number: CCTE's Neural Network Formation Assay for Number of Bursting Electrodes, Shafer Lab (AID 2284043; active = hit-call score of the fitted dose curve at least 0.9, where 1 is the maximum;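 for AC50: potency is for loss of bursting electrodes relative to DMSO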)
Procedure, shortened: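 Primary rat cortical neurons were cultured on PEI-coated 48-well MEA plates (16 electrodes/well) and exposed from plating through day 12, with compound renewed at feeds on DIV 5 and 9. Electrodes bursting ≥1 per 2 min were counted on DIV 5, 7, 9, 12; trapezoidal AUC taken.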

[4] = CCTE_Shafer_MEA_dev_per_burst_interspike_interval: CCTE's Neural Network Formation Assay for Burst Interspike Interval, Shafer Lab (AID 2284044);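 note: mean spike spacing inside bursts as AUC over recordings on days 5 7 9 12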;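 for AC50: potency for a decrease of within-burst interspike interval below DMSO level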
Procedure, shortened: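 Neurons from rat cortex plated onto PEI-coated MEA wells with laminin […] at 1.5 x 10^5 cells/well, then treated from day 0. Media and compound fully replaced on DIV 5 and 9. Extracellular spontaneous firing recorded four times; interspike interval per burst summarised as AUC.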

[5] = CCTE_Shafer_MEA_dev_burst_duration_mean: CCTE's Neural Network Formation Assay for Mean Burst Duration, Shafer Lab (AID 2284045);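 for AC50: curve fitted for loss meaning shorter burst duration than DMSO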
Procedure, shortened: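 Primary rat cortical neurons on PEI-coated 16-electrode MEA wells, exposed from plating through day 12 with compound renewed at DIV 5 and 9; spontaneous activity recorded days 5, 7, 9, 12. Well-mean burst duration collapsed as trapezoidal AUC, fitted for loss versus DMSO.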

[6] = CCTE_Shafer_MEA_dev_interburst_interval_mean: CCTE's Neural Network Formation Assay for Mean Interburst Interval, Shafer Lab (AID 2284046);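 note: well-mean interburst interval of bursting electrodes as AUC over four recording days; curve fitted for decrease in interburst interval relative to DMSO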
Procedure, shortened: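 Developing rat cortical networks on 48-well MEAs receive compound from the day of plating. Burst intervals from each active electrode are averaged per well, and AUC over the recording days is fitted in the negative direction against DMSO.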

[7] = CCTE_Shafer_MEA_dev_inter_network_spike_interval_mean: CCTE's Neural Network Formation Assay for Mean Inter-network Spike Interval, Shafer Lab (AID 2284047);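 for AC50: potency for a decrease in mean inter-network spike interval below DMSO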
Procedure, shortened: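 Rat cortical cultures, 1.5 x 10^5 cells/well on 48-well MEA plates; continuous exposure days 0–12, medium and compound refreshed DIV 5, 9. Mean time between consecutive network-spike peaks; AUC across DIV 5/7/9/12; DMSO baseline, negative fitting direction.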

[8] = CCTE_Shafer_MEA_dev_network_spike_number: CCTE's Neural Network Formation Assay for Number of Network Spikes, Shafer Lab (AID 2284048);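 note: synchronized bursts across electrodes counted on days 5 7 9 12 and integrated as AUC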;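 for AC50: fit as a loss of signal meaning fewer network spikes than DMSO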
Procedure, shortened: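 Primary rat cortical neurons were seeded at 1.5 x 10^5 cells/well on PEI-coated 16-electrode MEA wells with laminin, exposed from plating day 0, compound renewed at DIV 5 and 9. Network spikes were recorded on days 5, 7, 9, 12 and summarized as trapezoidal AUC versus DMSO.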

[9] = CCTE_Shafer_MEA_dev_network_spike_peak: CCTE's Neural Network Formation Assay for Mean Number of Electrodes in Network Spike, Shafer Lab (AID 2284049);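 for AC50: fitted for loss of signal meaning fewer electrodes in network spikes than DMSO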
Procedure, shortened: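 Continuous 12-day exposure of rat cortical cultures, starting at plating, on MEA plates. Endpoint: electrodes participating in network-spike peaks, AUC across DIV 5–12, DMSO as negative control.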

[10] = CCTE_Shafer_MEA_dev_spike_duration_mean: CCTE's Neural Network Formation Assay for Mean Spike Duration, Shafer Lab (AID 2284051);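 note: mean network spike duration pooled as area under curve over DIV 5 to 12 recordings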;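 for AC50: potency for a decrease in mean network spike duration versus DMSO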
Procedure, shortened: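 Readout is the average length of network spikes, clustered firing across electrodes, summed over DIV 5, 7, 9 and 12 as area under the curve. Neurons from rat cortex developed networks on MEA plates under continuous 12-day exposure.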

[11] = CCTE_Shafer_MEA_dev_network_spike_duration_std: CCTE's Neural Network Formation Assay for Standard Deviation of Network Spike Duration, Shafer Lab (AID 2284052);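 note: area under curve of spike duration SD across recording days 5 to 12; hits are decreases in network spike duration SD versus DMSO vehicle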
Procedure, shortened: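 Read-out is the trapezoidal area-under-the-curve across recordings made on days 5, 7, 9 and 12, fitted in the negative direction against DMSO baseline. Neurons were primary rat cortical cells treated from day 0, with treatment renewed at each feed.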

[12] = CCTE_Shafer_MEA_dev_per_network_spike_spike_number_mean: CCTE's Neural Network Formation Assay for Mean Number of Spikes in a Network Spike, Shafer Lab (AID 2284053);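 for AC50: fitted as decrease in spikes per network spike relative to DMSO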
Procedure, shortened: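 Continuous twelve-day exposure of developing rat cortical networks grown over 16 microelectrodes per well; spontaneous firing is captured at four time points, and the per-network-spike spike number is integrated over development by trapezoidal AUC.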

[13] = CCTE_Shafer_MEA_dev_per_network_spike_spike_percent: CCTE's Neural Network Formation Assay for Percent of Spikes in a Network Spike, Shafer Lab (AID 2284054)
Procedure, shortened: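 Primary rat cortical neurons on 16-electrode MEA wells (PEI-coated, laminin at plating), exposed from day 0 with renewal at DIV 5 and 9; spikes within 0.05 s of network-spike peaks over total spikes, AUC across days 5, 7, 9, 12.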

[14] = UKN5_HCS_SBAD2_cell_viability: Viability Assessment in the University of Konstanz (UKN) Leist Lab Neurite Outgrowth Assay in human iPSC-derived immature Dorsal Root Ganglia Neurons (UKN5) (AID 2284056)
Procedure, shortened: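 iPSC-derived immature peripheral neurons (SBAD2) seeded on Matrigel with CHIR99021, SU5402 and DAPT, dosed 1 h later for 24 h. Viability from Hoechst H-33342 and calcein-AM live staining, high-content imaging; bidirectional fit versus DMSO.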

[15] = CCTE_Shafer_MEA_dev_LDH: CCTE's Lactate Dehydrogenase Assay for Cytotoxicity in the Neural Network Formation Assay, Shafer Lab (AID 2284068; active = hit-call score of the fitted dose curve at least 0.9, where 1 is the maximum;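 note: exposure for twelve days from plating with re-dosing on DIV 5 and 9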)
Procedure, shortened: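 Cytotoxicity companion to network-formation recordings: rat cortical neurons received compound over 12 days of development, re-dosed at DIV 5 and 9 feeds. Viability was inferred from LDH enzyme activity relative to DMSO.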

DIO2 (gene 1734) = assay: CCTE_GLTED_hDIO2: CCTE's human Deiodinase 2 (DIO2) Inhibition Assay, Great Lakes Toxicology and Ecology Division (GLTED) Lab (AID 2284050; active = hit-call score of the fitted dose curve at least 0.9, where 1 is the maximum)
Procedure, shortened: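 Cell-free human DIO2 enzyme was incubated with test chemical for 3 h; iodide liberated from substrate was then quantified by the Sandell-Kolthoff reaction (absorbance), run in triplicate. Loss of signal versus DMSO baseline indicated inhibition.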

DIO3 (gene 1735) = assay: CCTE_GLTED_hDIO3: CCTE's human Deiodinase 3 (DIO3) Inhibition Assay, Great Lakes Toxicology and Ecology Division (GLTED) Lab (AID 2284055; active = hit-call score of the fitted dose curve at least 0.9, where 1 is the maximum;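 for AC50: potency is for inhibition seen as loss of released iodide signal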)
Procedure, shortened: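 Cell-free assay with human DIO3 enzyme produced by adenovirus expression; enzyme incubated with test chemical for 3 hours. Liberated iodide then measured by Sandell-Kolthoff absorbance; loss of signal versus DMSO baseline indicates inhibition, run in triplicate.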

[16] = CCTE_Deisenroth_AIME_384WELL_CTox_Inactive: Cytotoxicity Assessment (CTOX) in CCTE's 384-well Estrogen Receptor Transactivation Assay without AIME metabolic competence (metabolism negative), Deisenroth Lab (AID 2284039; active = hit-call score of the fitted dose curve at least 0.9, where 1 is the maximum;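 note: cell viability via live-cell protease substrate cleaved to fluorescent probe; cells exposed 24 h to medium preincubated 2 h with alginate-water beads without S9; loss of fluorescence signal means loss of viability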)
Procedure, shortened: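 Metabolism-negative arm: chemicals (10-point, 0.002 - 200 uM) preincubated 2 h with alginate-water lids, medium moved onto VM7Luc4E2 cells for 24 h. Fluorescent live-cell protease readout; bidirectional curve fit.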

Measured: AC50

Oc1c(Cl)cc(Cl)c(Cl)c1Cc1c(O)c(Cl)cc(Cl)c1Cl
active: [1] 1.02 µM and 1.07 µM | [2] 976 nM and 688 nM | [3] 919 nM and 769 nM | [4] 2.04 µM and 2.61 µM | [5] 1.19 µM and 2.59 µM | [6] 2.62 µM and 2.86 µM | [7] 0.0601 µM | [8] 830 nM and 526 nM | [9] 1.19 µM and 1.83 µM | [10] 1.66 µM and 1.35 µM | [11] 972 nM and 727 nM | [12] 809 nM and 929 nM | [13] 1.03 µM and 842 nM | [14] 73.5 µM | [15] 1.26 µM and 1.25 µM
inactive: [7]

CCOC(=O)[C@@H](C)Oc1ccc(Oc2nc3ccc(Cl)cc3o2)cc1
active: DIO2 (gene 1734) 23.5 µM | DIO3 (gene 1735) 7.15 µM

Cc1cc(S(=O)(=O)O)ccc1N=Nc1c(O)ccc2ccccc12
inactive: DIO2 (gene 1734) | DIO3 (gene 1735)

CCCCCCCCC=CCCCCCCCC1=NCCN1CCO
active: DIO2 (gene 1734) 60.9 µM | DIO3 (gene 1735) 3.92 µM
inactive: [16]

CCCCCCCCCCCCCCN(CCO)CCO
active: DIO2 (gene 1734) 39.9 µM | DIO3 (gene 1735) 7.58 µM

O=CCc1ccccc1
inactive: DIO2 (gene 1734)
active: DIO3 (gene 1735) 74.8 µM

Oc1ccc2cc(SSc3ccc4cc(O)ccc4c3)ccc2c1
active: DIO2 (gene 1734) 22.2 µM | DIO3 (gene 1735) 3.47 µM
inactive: [16]

CCc1cc(Cc2cc(CC)cc(C(C)(C)C)c2O)c(O)c(C(C)(C)C)c1
active: DIO2 (gene 1734) 83.3 µM | DIO3 (gene 1735) 10.7 µM

CN(C)CCOC(C)(c1ccccc1)c1ccccn1 (centres undefined)
not listed: [14] | DIO2 (gene 1734) | DIO3 (gene 1735) | [16]
inactive: all other assays above

FC(F)(F)COCC(F)(F)F
not listed: [3] | [14] | [15] | DIO2 (gene 1734) | DIO3 (gene 1735) | [16]
inactive: all other assays above

COCCc1ccc(OCC(O)CNC(C)C)cc1 (centres undefined)
not listed: [14] | DIO2 (gene 1734) | DIO3 (gene 1735) | [16]
inactive: all other assays above

CCCCC(CC)COC(=O)c1ccc(O)cc1 (centres undefined)
active: [16] 61.6 µM | DIO2 (gene 1734) 82.5 µM | DIO3 (gene 1735) 79.1 µM

CCCCCC(C=O)=Cc1ccccc1
active: DIO2 (gene 1734) 62.6 µM | DIO3 (gene 1735) 16.4 µM

CCCCCCCCCCCCCC(=O)OCC(O)CO (centres undefined)
active: DIO2 (gene 1734) 100 µM | DIO3 (gene 1735) 47.9 µM
